Our source for the growth values is PubChem BioAssay (NCI).

This is part of a sample that, as a whole, favours compounds with a hit. Of some 83,000 tested, about 20% had one in any assay.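 Single-concentration screen, 48 h exposure, 96-well plates. Endpoint: percent growth. Below 10 = active.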 A number with no mark means an inactive call. Active and inactive are the calls of the source.

Among the test systems are MOLT-4 leukemia; SR leukemia; RPMI-8226 leukemia; OVCAR-5 ovarian; OVCAR-4 ovarian; SK-OV-3 ovarian; IGROV1 ovarian; OVCAR-3 ovarian; HS 578T breast; NCI/ADR-RES ovarian; T-47D breast; BT-549 breast; MDA-MB-435 melanoma; SW-620 colon; MCF7 breast; HCT-116 colon; HCC-2998 colon; KM12 colon; OVCAR-8 ovarian.
Holding throughout (assay): NCI-60 one-dose screen, 48 h (100 = growth as untreated, 0 = no growth, -100 = all killed)
Common to all, as to conditions: 10 µM unless noted

For the molecule `CC(=O)/C=C/c1ccc2c(c1)OCO2`, the growth was 103% in the assay on MOLT-4 leukemia; 98.3% in the assay on SR leukemia; 91.5% with RPMI-8226 leukemia; 106% in the assay on OVCAR-5 ovarian; 104% in the assay on OVCAR-4 ovarian; 106% in the assay on SK-OV-3 ovarian. Besides, the growth in the assay with IGROV1 ovarian is 118%; in the assay on OVCAR-3 ovarian, 109%; in the assay on HS 578T breast it was 106%; in the assay on NCI/ADR-RES ovarian, 113%; with T-47D breast it was 107%; with BT-549 breast it was 100%. The growth in the assay on MDA-MB-435 melanoma was 85.7%; in the assay on SW-620 colon, 106%; in the assay on MCF7 breast, 101%; in the assay on HCT-116 colon it was 99.3%; with HCC-2998 colon it was 109%; with KM12 colon, 109%.

Take `CCCCCCCC[N+](C)(CCCCCCCC)CCCCCCCC`: the growth in the assay on MOLT-4 leukemia is 37.4%; in the assay on SR leukemia, 28.1%; with RPMI-8226 leukemia it was 44.2%; in the assay on OVCAR-8 ovarian it was -100% (active); in the assay with OVCAR-5 ovarian it was -100% (active); in the assay with OVCAR-4 ovarian it was -94.1% (active). For the same molecule, the growth in the assay with SK-OV-3 ovarian was -97.8% (active); with OVCAR-3 ovarian, -100% (active); with HS 578T breast, -66.6% (active); in the assay on NCI/ADR-RES ovarian it was -100% (active); in the assay on T-47D breast it was -73.4% (active); in the assay on MDA-MB-435 melanoma, -90.8% (active). The growth in the assay on SW-620 colon is -100% (active); in the assay with MCF7 breast it was -100% (active); in the assay with HCT-116 colon, -100% (active); in the assay on HCC-2998 colon, -98% (active); in the assay with KM12 colon, -100% (active).

Regarding `CNC(=O)Oc1ccc(N(C)C)cc1C(C)C`, the growth in the assay on MOLT-4 leukemia is 75.3%; in the assay with SR leukemia, 123%; in the assay on OVCAR-8 ovarian it was 105%; in the assay with OVCAR-5 ovarian it was 99.8%; with OVCAR-4 ovarian, 85.9%; with SK-OV-3 ovarian, 105%. Further, the growth is 109% with IGROV1 ovarian; 97.7% with OVCAR-3 ovarian; 94.8% with HS 578T breast; 107% in the assay on NCI/ADR-RES ovarian; 101% with T-47D breast; 73.6% in the assay on BT-549 breast. The growth in the assay on MDA-MB-435 melanoma was 91.7%; in the assay on SW-620 colon it was 116%; with HCT-116 colon, 95.9%; in the assay on KM12 colon, 112%.

As for `Cc1c2cc(Cl)c3ccccc3c2c[n+]2ccccc12`, the growth in the assay on MOLT-4 leukemia is 1.48% (active); in the assay on SR leukemia, -11.7% (active); with OVCAR-8 ovarian it was -1.69% (active); with OVCAR-5 ovarian, 77.6%; with OVCAR-4 ovarian it was 30.3%; in the assay with SK-OV-3 ovarian, 66.6%. For the same molecule, the growth is 19.9% in the assay on IGROV1 ovarian; 4.55% (active) in the assay with OVCAR-3 ovarian; -33.2% (active) in the assay on HS 578T breast; 87.2% in the assay with NCI/ADR-RES ovarian; -27.4% (active) in the assay on T-47D breast; -6.2% (active) in the assay on BT-549 breast. For the same molecule, the growth in the assay on SW-620 colon is 50.7%; with MCF7 breast, 26.4%; with HCT-116 colon, 48.7%; in the assay with HCC-2998 colon it was 15.3%; in the assay on KM12 colon, 39.7%.

For `Oc1c(CCl)cc(Cl)cc1CCl`, the growth with MOLT-4 leukemia is 98.4%; with SR leukemia, 101%; in the assay with RPMI-8226 leukemia it was 106%; in the assay on OVCAR-8 ovarian, 112%; in the assay on OVCAR-5 ovarian it was 102%; in the assay on SK-OV-3 ovarian it was 107%. Moreover, the growth in the assay on IGROV1 ovarian is 115%; with OVCAR-3 ovarian, 115%; in the assay on HS 578T breast it was 104%; in the assay on NCI/ADR-RES ovarian, 102%; in the assay on T-47D breast, 102%; with MDA-MB-435 melanoma it was 102%. The growth with SW-620 colon was 115%; in the assay with MCF7 breast, 105%; in the assay on HCT-116 colon, 115%; in the assay with HCC-2998 colon, 96.5%; with KM12 colon it was 105%.

Turning to `CCn1cnc2c(Nc3cccc(Cl)c3)nc(N[C@@H]3CCCC[C@@H]3N)nc21`, the growth in the assay with MOLT-4 leukemia was -10.9% (active); in the assay with SR leukemia, -32.7% (active); in the assay on RPMI-8226 leukemia, -33.2% (active); with OVCAR-5 ovarian it was 3.37% (active); with OVCAR-4 ovarian it was -7.56% (active); in the assay on SK-OV-3 ovarian, 40.1%. Further, the growth was 5.27% (active) with IGROV1 ovarian; 26.9% in the assay with HS 578T breast; 11% in the assay with NCI/ADR-RES ovarian; 0.53% (active) in the assay on T-47D breast; 61.7% in the assay with BT-549 breast; 11.4% in the assay on MDA-MB-435 melanoma. Also, the growth is -4.4% (active) in the assay with SW-620 colon; 4.02% (active) in the assay with MCF7 breast; 0.716% (active) with HCT-116 colon; 2.16% (active) in the assay on HCC-2998 colon; -2.18% (active) in the assay with KM12 colon.

For `CCC1CC(O)c2c(O)c3c(c(O)c2C1O)C(=O)c1cccc(O)c1C3=O` (stereo not drawn) (tested in a mixture with another compound), the growth in the assay with MOLT-4 leukemia was -23.3% (active); in the assay with SR leukemia it was -0.491% (active); in the assay on RPMI-8226 leukemia, -35.8% (active); with OVCAR-5 ovarian it was -78.2% (active); with OVCAR-4 ovarian, -21.6% (active); in the assay on SK-OV-3 ovarian, 11.1%. Besides, the growth was -53.5% (active) in the assay on IGROV1 ovarian; -12% (active) in the assay with OVCAR-3 ovarian; -55.4% (active) with NCI/ADR-RES ovarian; -14.1% (active) in the assay with T-47D breast; -68.1% (active) in the assay with BT-549 breast; -90.3% (active) in the assay on MDA-MB-435 melanoma. Moreover, the growth with SW-620 colon is -60.3% (active); in the assay on MCF7 breast it was -51% (active); in the assay on HCT-116 colon, -39.8% (active); in the assay with KM12 colon, -38.4% (active).

For `O=C1C2CC=CCC2C(=O)N1SC(Cl)(Cl)Cl` (stereo not drawn), the growth was 36.3% in the assay with MOLT-4 leukemia; 41.5% in the assay with SR leukemia; 33.1% in the assay with RPMI-8226 leukemia; 102% with OVCAR-8 ovarian; 111% in the assay on OVCAR-5 ovarian; 99.9% with OVCAR-4 ovarian. Moreover, the growth in the assay on IGROV1 ovarian is 31.7%; with OVCAR-3 ovarian, 76.8%; in the assay with HS 578T breast it was 160%; in the assay with NCI/ADR-RES ovarian it was 104%; with T-47D breast, 46.3%; in the assay with BT-549 breast, 125%. The growth in the assay with MDA-MB-435 melanoma is 126%; with SW-620 colon, 8.03% (active); in the assay on MCF7 breast, 83.3%; in the assay with HCT-116 colon, 66.5%; in the assay on HCC-2998 colon it was 105%; with KM12 colon it was 103%.

Turning to `Oc1ccc2c3c1OC1[C@@H](O)CC[C@@]4(O)[C@@H](C2)N(CC2CCC2)CC[C@]314` (stereo partly drawn), the growth in the assay on MOLT-4 leukemia was 97.7%; with SR leukemia, 99.5%; in the assay with RPMI-8226 leukemia, 103%; in the assay with OVCAR-8 ovarian, 104%; in the assay with OVCAR-4 ovarian, 98.2%; in the assay on SK-OV-3 ovarian, 109%. In addition, the growth in the assay with IGROV1 ovarian was 103%; in the assay on OVCAR-3 ovarian it was 116%; with HS 578T breast it was 105%; in the assay on NCI/ADR-RES ovarian it was 102%; in the assay on T-47D breast it was 100%; with BT-549 breast it was 106%. For the same molecule, the growth was 101% with MDA-MB-435 melanoma; 104% with SW-620 colon; 92.5% in the assay with MCF7 breast; 99.2% with HCT-116 colon; 104% in the assay with KM12 colon.

With `C1CCC([PH+](C2CCCCC2)C2CCCCC2[PH+](C2CCCCC2)C2CCCCC2)CC1.O=C(C1[CH-]CCCC1)C1CCCC[N-]1.[Au]` (stereo not drawn), the growth in the assay on MOLT-4 leukemia was -5.55% (active); in the assay on SR leukemia it was -1.52% (active); with RPMI-8226 leukemia, -10.6% (active); in the assay on OVCAR-8 ovarian, 3.3% (active); with OVCAR-5 ovarian, -64.5% (active); in the assay with SK-OV-3 ovarian it was -52.2% (active). Further, the growth was -33.5% (active) in the assay on IGROV1 ovarian; -77.7% (active) in the assay with OVCAR-3 ovarian; -14.7% (active) with BT-549 breast; -43.6% (active) with MDA-MB-435 melanoma; 2.27% (active) with SW-620 colon; -42.9% (active) in the assay on MCF7 breast. In addition, the growth is -54% (active) in the assay on HCT-116 colon, -83% (active) in the assay on HCC-2998 colon and -60.9% (active) in the assay on KM12 colon.
